HttQ103 aggreg: mutant huntingtin aggregation inhibition; 220,000 compounds, 1.1% hits; Potency, µM (highest dose often 46.1 µM), without a hit: at the highest dose activity change, negative = inhibition, usual class: inhibitors; PC12 HttQ103-GFP aggregates, Acumen cytometry, 40 h; active means well fitted curve in the direction sought with a large enough effect; inconclusive means small, poorly fitted or top-dose-only effect, or another doubt; inactive means no such curve, though single readings can be large; an effect the other way counts as inactive or inconclusive; further: on the % scale 0 is the no-effect control and ±100 the full control effect; nearly all actives have a fitted effect of over 60% in size
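Multiplexed with ATP-based cell death, this channel scores GFP aggregates in PC12 cells expressing inducible HTTex1-Q103-GFP. Induction used 100 nM tebufenozide; compounds were tested in concentration series.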
ALDH1A1 inh: blocks purified human ALDH1A1 activity; P00352; Purified ALDH1A1, NADH fluorescence, propionaldehyde substrate; Potency, µM (highest dose often 75.3 µM), without a hit: at the highest dose activity, negative = inhibition, actives largely listed as inhibitors; 220,000 compounds, 7.3% hits; AID 1030;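 further: plate controls were no enzyme wells and a reference inhibitor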
Target sequence (P00352 whole entry, looked up): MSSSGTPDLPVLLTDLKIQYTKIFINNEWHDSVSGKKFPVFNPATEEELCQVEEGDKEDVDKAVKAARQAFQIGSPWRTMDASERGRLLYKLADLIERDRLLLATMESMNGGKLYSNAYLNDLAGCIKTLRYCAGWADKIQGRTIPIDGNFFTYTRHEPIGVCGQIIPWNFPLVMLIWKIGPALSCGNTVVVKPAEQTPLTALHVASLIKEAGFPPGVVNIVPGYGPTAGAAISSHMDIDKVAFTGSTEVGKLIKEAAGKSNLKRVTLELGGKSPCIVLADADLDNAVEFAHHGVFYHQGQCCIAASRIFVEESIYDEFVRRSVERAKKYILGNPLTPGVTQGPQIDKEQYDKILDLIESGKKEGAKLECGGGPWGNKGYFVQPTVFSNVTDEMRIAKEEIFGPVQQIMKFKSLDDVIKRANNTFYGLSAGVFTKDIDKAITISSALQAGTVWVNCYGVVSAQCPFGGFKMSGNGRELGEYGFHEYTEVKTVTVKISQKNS
HPGD inh: HPGD (human) dehydrogenase inhibition; P15428; purified HPGD, NADH fluorescence kinetic, PGE2 substrate; Potency, µM, without a hit: at the highest dose activity change, negative = inhibition, usual class: inhibitors; 150,000 compounds, 4.3% hits; AID 894; further: on the % scale 0 is the no-effect control and ±100 the full control effect
Target sequence (P15428 whole entry, looked up): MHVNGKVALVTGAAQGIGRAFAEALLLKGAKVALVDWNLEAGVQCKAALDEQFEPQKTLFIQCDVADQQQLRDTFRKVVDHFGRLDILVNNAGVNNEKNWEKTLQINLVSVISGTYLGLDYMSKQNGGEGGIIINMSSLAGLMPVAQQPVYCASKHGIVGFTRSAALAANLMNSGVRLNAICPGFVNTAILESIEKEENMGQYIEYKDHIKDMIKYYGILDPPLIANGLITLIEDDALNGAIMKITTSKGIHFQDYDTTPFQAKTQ
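20 nM HPGD preincubated 15 min at room temperature with compound in 50 mM Tris-HCl pH 8, 0.01% Tween 20. Started with 1 mM NAD+ and 30 uM prostaglandin E2; NADH fluorescence (360/450 nm) read 5 times over 30-s intervals, last minus first.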
LMNA splice mod: changes lamin A minigene splicing in HeLa cells; Potency, µM (highest dose often 46.1 µM), for the others: at the highest dose ratio change, negative = inhibition, hits mostly inhibitors; HeLa LMNA splicing GFP/RFP minigene ratio, 48 h; 200,000 compounds, 0.01% hits; active means well fitted inhibition curve with a large enough effect in the signal ratio, with a control signal flat, not every such curve was filed as active; inconclusive means small, poorly fitted or top-dose-only effect, or effect the other way, or a change in a side signal; the % refers to the signal ratio; further: on the % scale 0 is the no-effect control and ±100 the full control effect
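S3 HeLa stable clones carrying a lamin A-EGFP splicing minigene plus DsRed2 were seeded at 600 cells/well in Opti-MEM with 2% FBS, pin-dosed and incubated 48 h at 37°C. Acumen cytometry (488 nm) gave the GFP/RFP total-intensity ratio.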
HTT cytoprotect: Huntington cell model cytoprotection by ATP luminescence. AID 1471. Potency, µM (highest dose often 56.4 µM), for the others: cytoprotection (ATP increase), actives largely listed as activators. PC12 HTT-Q103 induced, cytoprotection, ATP luminescence, 40 h. 230,000 compounds, 0.14% hits; active means well fitted curve in the direction sought with a large enough effect; inconclusive means small, poorly fitted or top-dose-only effect, or another doubt; inactive means no such curve, though single readings can be large; an effect the other way counts as inactive or inconclusive; further: % of control where 0% means no effect; nearly all actives have a fitted effect of over 45% in size
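Compounds added alongside 100 nM tebufenozide, which induces toxic Q103 huntingtin exon 1-GFP in stable PC12 cells; surviving cells quantified by luminescent ATP measurement. Medium: phenol red-free DMEM, 5% equine and 5% calf serum.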
Numbers without * were called inactive; ? = inconclusive; . = not tested or not shown; ! = repeats disagree; [ ] = dose if it differs, or a comment. Hits are enriched below; roughly 8.8% of the tested compounds scored in any of these assays. Unless noted, the call rests on the fitted dose curve; in most records, active means well fitted inhibition curve with a large enough effect (not every such curve was filed as active); inconclusive means small, poorly fitted or top-dose-only effect, or another doubt; inactive means no such curve, though single readings can be large or run the other way. Potency means the concentration at half of the fitted maximal effect.

SMILES | HttQ103 aggreg | ALDH1A1 inh | HPGD inh | LMNA splice mod | HTT cytoprotect
O=C(CCC(=O)N(CC(=O)NC1CCCCC1)Cc1cccs1)Nc1nccs1 | 8.5%[9.22 µM] | . | . | . | 19.2%[10 µM]
COc1ccccc1NS(=O)(=O)c1cc(NC(=O)c2cccs2)ccc1N1CCCC1 | ? | 12.6µM* | 8.91µM* | -15.6% | -3.4%[10 µM]
CC(C)Cn1c(-c2ccco2)csc1=Nc1cccnc1 | -17.2% | 12.6µM* | -14.9% | 17.2% | -4.5%
N#Cc1c(NC(=O)C2CC(Cl)=CCC2C(=O)O)sc2c1CCCC2 (stereo not given) | . | 17.8µM* | . | . | .
CCc1ccc2[nH]c(=O)c(C(c3nnnn3CC3CCCO3)N3CCCc4ccccc43)cc2c1 (stereo not given) | 20.6% | 7.94µM* | -22.9% | 8.6% | -16.0%
Cc1cc(OCc2cccc(Cl)c2)c(C)cc1CN1CCOCC1 | ? | 4.9% | . | . | 1.12µM*
O=C(CN1CCC(c2nc3ccccc3s2)CC1)NCc1cccs1 | 9.2% | 6.31µM* | ? | ? | -46.6%
Cn1ccnc1SCC(=O)Nc1sccc1C#N | 2.4% | 25.1µM* | -15.0% | 2.4% | -6.1%[10 µM]
O=c1cc(-c2ccccc2)oc2ccc(O)cc12 | -11.6%[9.22 µM] | . | . | . | -27.1%[10 µM]
Nc1cc(S(=O)(=O)Nc2ccc(Cl)cc2)ccc1N1CCOCC1 | 15.0%[9.22 µM] | . | . | . | 32.6%[10 µM]
CC(=O)c1ccc(N2C(=O)N(Cc3ccccc3C#N)c3ccccc3S2(=O)=O)cc1 | . | . | . | 0.5%[46 µM] | .
COc1cc2c(c3oc(-c4ccccc4)cc(=O)c13)C=CC(C)(C)O2 | 10.4%[9.22 µM] | 10µM* | . | . | 12.8%[10 µM]
CN(C)c1ccc(/C=C(\C#N)c2ccccn2)cc1 | 5.2% | 9.46µM* | -22.1% | ? | -86.0%[10 µM]
O=C(COCc1cc(-c2cccs2)on1)NCc1ccc(Cl)cc1 | . | . | . | 9.6%[46 µM] | .
Cc1ccc(S(=O)(=O)Nc2cccc3cccnc23)cc1 | 12.6µM* | ? | -26.1% | ? | -42.1%
Cc1cc(N)ccc1N1CCCC1 | -16.0% | 25.1µM* | -5.4% | 10.9% | -16.6%
CC(=O)c1cccc(NC(=S)NCc2ccco2)c1 | 23.1%[9.22 µM] | -8.0% | . | 2.5%[46 µM] | 16.8%[10 µM]
COc1ccccc1N1CCN(CCC(=O)Nc2ccc3c(c2)OCO3)CC1 | 2.6% | -3.1% | -7.9% | 3.7% | -36.2%
CCN(CCO)c1ccc(NC(=S)Nc2cccc(S(=O)(=O)N(C)C)c2)cc1 | 26.6% | 25.1µM* | . | . | -22.9%
CCN(CC)c1ccc(/C=C2/C(=O)c3ccc(C(=O)O)cc3C2=O)cc1 | 0.7% | 8.91µM* | 11.2µM* | -11.4% | 10.6%[10 µM]
O=C(COC(=O)CC(c1ccccc1)c1ccccc1)NCc1ccc(Cl)cc1 | 2.3% | ? | -29.4% | ? | ?
CCN(CC)CCNC(=O)COc1ccc(Cl)cc1Cl | -17.4% | 8.9% | 1.5% | 4.5% | -7.5%
Cc1cc(C(=O)CN2CCCCC2)c(C)n1-c1ccc(F)cc1 | 6.2% | -6.3% | ? | -1.0% | 17.4%[10 µM]
O=C1Cc2c([nH]c3ccc(Br)cc23)-c2ccccc2N1 | . | 10.3% | -25.6% | ? | 15.8µM*!
CC(=O)c1c(C)[nH]c(C(=O)OCC(=O)Nc2sc3c(c2C#N)CCC(C)C3)c1C (stereo not given) | -11.7%[9.22 µM] | . | . | . | -8.2%[10 µM]
SMILES | HttQ103 aggreg | ALDH1A1 inh | HPGD inh | LMNA splice mod | HTT cytoprotect
CC(C)OCCCNc1ncnc2c1[nH]c1ccccc12 | 7.08µM* | ? | -28.2% | ? | 19.1%[1.9 µM]
O=C(CSc1nnc(Cn2nnc(-c3ccccc3)n2)n1-c1ccccc1)Nc1ccccc1 | 16.7% | 4.47µM* | -7.4% | 15.9% | 2.3%
CC(=O)[C@H]1CC[C@@H]2[C@]1(C)CC=C1[C@@]23C=C[C@]2(C[C@H](O)CC[C@@]12C)[C@H](C(=O)O)[C@@H]3C(=O)O | . | 0.0%[13.5 µM] | -5.9% | . | .
CCN(CC)c1ccc(NC(=O)c2cnccn2)cc1S(=O)(=O)Nc1ccc(OC)cc1 | 5.6% | 3.6% | -3.8% | -19.6% | -1.2%[10 µM]
COc1cccc(/C=N/NC(=O)Cn2nc(C)c([N+](=O)[O-])c2C)c1O | 2.82µM* | 8.3% | . | ? | 22.3%[10 µM]
CCN(c1ccccc1)S(=O)(=O)c1ccc(OC)c(OC)c1 | 4.2% | -1.7% | -1.5% | -0.4% | 9.8%
COc1ccc(NC(=O)CC(NCc2ccccn2)C(=O)O)cc1 (stereo not given) | -6.3%[9.22 µM] | 8.5% | . | -2.9%[46 µM] | 22.7%[10 µM]
NC(CSSCC(N)C(=O)O)C(=O)O (stereo not given) | 3.2% | . | . | ? | 26.0%
O=[N+]([O-])c1cccc(-c2cc3cccc[n+]3cc2-c2cccc([N+](=O)[O-])c2)c1 | -6.9% | -3.7% | 4.5% | -6.2% | .
Cn1c(C2=C(O)CN(c3ccccc3)C2=N)nc2ccccc21 | 5.2% | 4.7% | . | 11.1%[46 µM] | -17.0%
CCOC(=O)CSC1=NC(=O)/C(=C/c2ccc(OC)cc2)S1 | -14.8% | ? | 12.6µM* | -25.5% | -16.0%[10 µM]
NCCC[C@@H](CC(=O)N[C@@H]1CCNC[C@H]1C(=O)N[C@H](CC(=O)N[C@@H](CCC(=O)O)CC(=O)O)Cc1ccccc1)NC(=O)C[C@H](CO)NC(=O)[C@@H]1CCCC[C@H]1N | . | 1.2% | -9.9% | . | 14.4%[1.9 µM]
O=C(Nc1ccccc1C(=O)O)/C(=C/c1ccc([N+](=O)[O-])cc1)NC(=O)c1ccc(Br)o1 | -4.6% | 10µM* | . | . | -0.2%
O=C(NCc1ccco1)c1cc(-c2ccccn2)nc2ccccc12 | 5.7% | -11.7% | -5.2% | -1.9% | -16.4%
CC(C)c1ccc(C(=O)NC2=NCCS2)cc1 | -12.8% | 2.7% | -13.3% | 7.1% | -19.6%[10 µM]
COC(=O)[C@H](C)NC(=O)NCc1ccco1 | 7.8% | ? | -1.8% | 2.9% | 6.3%
CCC(=O)Nc1sc(Cc2ccccc2)c(C)c1C(N)=O | -22.6%[9.22 µM] | 22.4µM* | . | ? | -11.2%[10 µM]
Cc1oc(/N=C/c2cccc3ccccc23)c(C#N)c1C | -7.9% | ? | -17.1% | 2.3% | 1.0%[10 µM]
CC(C)(CC(=O)O)CC(=O)Nc1ccc(Oc2ccc(C(C)(C)C)cc2)nc1 | -2.2%[9.22 µM] | 8.91µM* | . | . | -4.3%[10 µM]
COC(=O)c1cn(NC(=O)c2cnccn2)c(=O)c2ccccc12 | 8.91µM* | 4.3% | -4.4% | ? | -43.7%
O=C(CSc1cccc[n+]1[O-])Nc1cc2c(cc1Cl)C(=O)c1ccccc1C2=O | 3.8% | 8.91µM* | -19.1% | -0.3% | 16.2%[10 µM]
Cc1cccc2cc(CN(CC3CCCO3)C(c3nnnn3Cc3ccco3)C(C)C)c(=O)[nH]c12 (stereo not given) | -12.1% | 6.31µM* | -0.5% | ? | -47.7%
COc1cccc(-n2nnc3c(=O)n(Cc4cccc(F)c4)cnc32)c1 | -7.8%[9.22 µM] | 4.3% | 14.1µM* | 20.3% | -6.3%
O=C(COc1cccc(Cl)c1)N/N=C\c1cc2ccccc2nc1Cl | -7.2% | ? | ? | -1.7% | .

Screens deposited in PubChem by National Center for Advancing Translational Sciences (NCATS).
